The campaign covered roughly 290,000 compounds. About 1,800 (0.62%) were called active. The sample holds actives, similar compounds and a random draw of the others, so the mix is not that of the screen. Cut-off read from the data, not from the text of the source: active = inhibition above about 50%; inactive = the rest.
Experiment: inhibition of NOD2-driven NF-kB reporter – cell-based, luminescence, uHTS, HEK293 (AID 1566)
Details: HEK293 NOD2/NF-kB luciferase reporter, at 4 µM, hits give high values

Row | Structure (SMILES) | inhibition
1 | Cc1cc(/C=C2/C(=O)NN(c3ccccc3)C2=O)c(C)n1-c1cccc(O)c1 | -42.2% (inactive)
2 | O=C(c1cnccn1)N1CCc2c([nH]c3ccccc23)C1c1cccc(Cl)c1 (stereo unspecified) | -198% (inactive)
3 | CCOC(=O)C1CCN(C(=O)COC(=O)c2ccc(Br)o2)CC1 | 20.2% (inactive)
4 | Cc1nc(N2CCN(c3ccccn3)CC2)c2c(C)c(C(=O)Nc3ccc(F)cc3F)sc2n1 | 3.4% (inactive)
5 | COc1ccc(N(Cc2cc3cc(OC)ccc3[nH]c2=O)C(=O)c2cccnc2)cc1 | 29.5% (inactive)
6 | O=c1cc(CSc2nc3ccccc3c(=O)[nH]2)c2ccc(O)cc2o1 | 70.3% (active)
7 | COc1cc(C(=O)OCC(=O)N2CCCCC2C)ccc1OCc1c(C)noc1C (stereo unspecified) | -27.2% (inactive)
8 | COc1ccccc1NCC(=O)N/N=C/c1c(O)ccc2ccccc12 | 25% (inactive)
9 | CSc1ccc(C(=O)C2CCCN(C(=O)CCc3cnn(C)c3)C2)cc1 (stereo unspecified) | 11% (inactive)
10 | CCOC(=O)c1ccc(CC(=O)c2ccc(O)cc2O)o1 | 67.3% (active)
11 | COc1ccc(N(CC(=O)Nc2ccc(C)c(C)c2)C2=NC3CS(=O)(=O)CC3S2)cc1 (stereo unspecified) | 10.8% (inactive)
12 | COc1ccc(-c2cc(=O)oc3cc(OCC(C)=O)ccc23)cc1 | -11.8% (inactive)
13 | O=Nc1c2cc(-c3ccccc3)[nH]nc-2c2ccccc12 | -167% (inactive)
14 | COc1ccc(-c2nsc3c(N4CCCCC4)ncnc23)cc1 | -13.3% (inactive)
15 | CCCc1sc(N/N=C/c2ccccn2)nc1-c1ccc(Br)cc1 | -44.6% (inactive)
16 | O=C(Nc1ccc(N2CCN(C(=O)c3ccccc3)CC2)cc1)c1ccc2c(c1)OCCO2 | 38.7% (inactive)
17 | COc1cc(C(=O)NCc2ccncc2)cc(OC)c1OC | 10.3% (inactive)
18 | O=C(Nc1ccc(N2CCOCC2)cc1)Nc1cnsn1 | -3.9% (inactive)
19 | CCOc1ccc(NC(=O)Nc2ccon2)cc1 | -25.3% (inactive)
20 | Cc1[nH]c2ccccc2c1-c1nc2ccccc2[nH]c1=O | 4.1% (inactive)
21 | CC1CCN(C(=O)c2ccc(CS(=O)(=O)Cc3ccccc3)cc2)CC1 | 12.8% (inactive)

Row | Structure (SMILES) | inhibition
22 | CC(C)C(O)(c1ccccc1)C(CN1CCOCC1)c1ccccc1 (stereo unspecified) | 56.7% (active)
23 | CC(C)=CCOc1ccc2c(C)c(CC(=O)N3C[C@H]4C[C@@H](C3)c3cccc(=O)n3C4)c(=O)oc2c1C | 15.8% (inactive)
24 | Cc1ccc(N=C2C(=O)Nc3ccccc32)cc1 | 4% (inactive)
25 | O=C(Nc1c(-c2ccc(F)cc2)nc2ccccn12)c1ccc(F)cc1 | 79.7% (active)
26 | Nc1ncnc2c1ncn2Cc1ccccc1 | 6.4% (inactive)
27 | CC(=O)c1cccc(NC(=O)N2CCCCCC2)c1 | 6.3% (inactive)
28 | CCc1nc2ccccc2n1CC(O)COCC1CC=CCC1 (stereo unspecified) | -7.7% (inactive)
29 | COc1cc(OC)cc(C(=O)N[C@H](C(=O)NCc2ccco2)C(C)C)c1 | 4.8% (inactive)
30 | Cc1cc(C(=O)COc2ccc3ccc(=O)oc3c2)c(C)n1Cc1cccs1 | -4.5% (inactive)
31 | O=C(CN1C(=O)NC2(CCCC2)C1=O)N1CCN(S(=O)(=O)c2ccccc2Br)CC1 | 3.9% (inactive)
32 | COc1ccc(S(=O)(=O)N2CCCCC2)cc1NC(=O)CN(C)C1CCCCC1 | 8% (inactive)
33 | Cc1c(-c2nc(-c3ccc(C(F)(F)F)cc3)no2)n(C)oc1=O | -51.2% (inactive)
34 | Cc1ccc(S(=O)(=O)c2c(N)n(CCN3CCOCC3)c3nc4ccccc4nc23)cc1C | -39.8% (inactive)
35 | Cc1cccc(Cn2c(O)c(N=NC(=S)Nc3ccccc3F)c3ccccc32)c1 | 18.9% (inactive)
36 | O=c1c(Cl)c(N2CCCCC2)cnn1-c1nc2ccccc2[nH]1 | -7.2% (inactive)
37 | CCn1c(=O)c(C(=O)Nc2cnccn2)c(O)c2ccccc21 | 18.7% (inactive)
38 | Cc1cc(C)n2nc(SCC(=O)c3ccccc3)nc2n1 | -15.3% (inactive)
39 | CCOC(=O)C1=C2c3ccc4ccccc4c3CC(C)(C)N2C(=O)C1=O | 17.7% (inactive)
40 | COc1ccccc1OCCCOc1ccc(/C=C2\SC(=O)NC2=O)cc1OC | 32% (inactive)
41 | CC(C(=O)NCc1ccccc1)N1CCN(c2ccc(F)cc2)CC1 (stereo unspecified) | 5.1% (inactive)
42 | O=C(NC1CCCN(CCc2ccccc2)C1)c1c(F)cccc1F (stereo unspecified) | 4.3% (inactive)

Row | Structure (SMILES) | inhibition
43 | CC(=O)Nc1ccc(NC(=O)c2sc(-c3ccccc3)nc2C)cc1 | 19.3% (inactive)
44 | FC(F)(F)c1ccc(N2CCN(c3cc(-c4ccccc4)nc4ncnn34)CC2)nc1 | 52% (active)
45 | CCOC(=O)c1ccc(NC(=S)N2CCCC(C(=O)OCC)C2)cc1 (stereo unspecified) | -6% (inactive)
46 | CCOC(=O)c1ccc2c(c1)nc(SCC(=O)c1ccco1)n2CC | 8.2% (inactive)
47 | O=C(CC(Nc1ccc(Cl)cc1)C(=O)O)c1ccccc1 (stereo unspecified) | 20.4% (inactive)
48 | CC1=NNC(=O)C1C(c1ccccc1)C1C(=O)NN=C1C (stereo unspecified) | 20.3% (inactive)
49 | CCOC(=O)N1CCC(NC(=O)c2ccc3c(c2)N(C)CCS3)CC1 | 4.6% (inactive)
50 | N#CCSc1nc(Nc2ccc3c(c2)OCO3)c2ccccc2n1 | 22% (inactive)
51 | COc1ccccc1Cn1c(=S)[nH]c2cc(C(=O)NCCN(C)C)ccc2c1=O | 20.6% (inactive)
52 | CC(=O)/C(=C/c1ccc(N(C)C)cc1)C(=O)c1ccccc1 | -7.8% (inactive)
53 | Cc1cccc(/C=N\NC(=O)c2ccccc2-n2cccc2)c1 | -1.5% (inactive)
54 | O=C(N/N=C/c1ccco1)c1cccc(NC(=O)c2ccccc2Cl)c1 | 50.6% (active)
55 | Cn1c(Oc2ccc(Cl)cc2)c(C=O)c2ccccc21 | 48.5% (inactive)
56 | Cc1[nH]n(-c2ccccc2)c(=O)c1-c1ccc(Cl)cc1 | -50.4% (inactive)
57 | COc1ccc(-c2csc(N3CCN(c4cc(C)nc5ccccc45)CC3)n2)cc1OC | 70% (active)
58 | Cc1cccnc1Nc1ncnc(N)c1[N+](=O)[O-] | 3.6% (inactive)
59 | c1ccc(-c2ccc(-c3nc(-c4ccccn4)no3)cc2)cc1 | 67% (active)
60 | CCOCC(=O)Nc1cccc(Br)c1 | -5.5% (inactive)
61 | O=C(NCC1CCCN(C(=O)NCc2ccccc2)C1)c1ccc2c(c1)OCO2 (stereo unspecified) | -0.6% (inactive)
